# The panel holds about 79,000 compounds, 15% with a hit somewhere; the sample as a whole holds those more often. Values without a mark were called inactive. Active and inactive are the calls of the source. Cut-off read from the data, not from the text of the source: active = growth inhibition above about 70%; inactive = the rest.
# Columns and labels:
# [1] = NCI Yeast Anticancer Drug Screen. Data for the rad50 strain (AID 155);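 note: 0% = growth of vehicle-only cultures of the same strain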; conditions: S. cerevisiae rad50 strain growth inhibition; at 50.0 µM; active compounds read high
# How it was run: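 Cells are treated with compound, grown, and their growth is then scored against vehicle-only cultures of the same repair-deficient yeast strain.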
# [2] = NCI Yeast Anticancer Drug Screen. Data for the mec2-1 strain (AID 157); conditions: S. cerevisiae mec2-1 strain, at 50.0 µM, active compounds read high
# How it was run: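 Each compound was tested on mec2-1 yeast, a strain altered in DNA damage repair or cell cycle control. Growth inhibition is reported relative to vehicle.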
# [3] = NCI Yeast Anticancer Drug Screen. Data for the sgs1 mgt1 strain (AID 161);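 note: 0% = growth of cultures given vehicle only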; conditions: S. cerevisiae sgs1 mgt1 strain, at 50.0 µM, active compounds read high
# How it was run: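 Inhibition of yeast growth, normalised to vehicle-treated controls, is reported for a strain bearing genetic alterations in DNA damage repair.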
# [4] = NCI Yeast Anticancer Drug Screen. Data for the cln2 rad14 strain (AID 165);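 note: 0% = growth equal to vehicle treated cultures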; conditions: S. cerevisiae cln2 rad14 strain, at 50.0 µM, active compounds read high
# How it was run: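 Test compounds were added to cln2 rad14 yeast cultures; inhibition of growth was then determined by comparison with vehicle treatment.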
# [5] = NCI Yeast Anticancer Drug Screen. Data for the bub3 strain (AID 167); conditions: S. cerevisiae bub3 mutant strain, at 50.0 µM, active compounds read high
# How it was run: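 Part of a panel of yeast mutants defective in DNA damage repair or cell cycle regulation. Each strain is grown with compound, and inhibition is calculated relative to solvent-treated cultures.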
# [6] = NCI Yeast Anticancer Drug Screen. Data for the mlh1 rad18 strain (AID 175); conditions: S. cerevisiae mlh1 rad18 strain growth inhibition; at 50.0 µM; active compounds read high
# How it was run: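 Inhibition values reflect reduced growth of mutant yeast versus vehicle-treated controls following compound exposure; the mutations affect DNA damage repair.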
Structure (SMILES),growth inhibition [1],growth inhibition [2],growth inhibition [3],growth inhibition [4],growth inhibition [5],growth inhibition [6]
Nc1ccc(Cc2ccc(N)c(Br)c2)cc1Br,-0.75%,13.9%,25.1%,-19.3%,-14.8%,32.4%
O=S=Nc1ccc([N+](=O)[O-])cc1Cl,5.7%,-1.15%,-2.9%,-33.6%,10.7%,16.6%
COC(=O)c1nc(N)nc(C(=O)OC)c1C(=O)c1cc(Cl)ccc1Cl,-8.35%,-7.9%,-1.25%,-18.2%,-6.3%,-5.65%
COc1cccc(NC(=O)CSc2nnc(-c3ccc(NC(C)=O)cc3)o2)c1,-29.2%,-15.5%,-15.3%,6.15%,-25.4%,-16.9%
CC(C)(C)C(=O)Oc1ccc(/C=C/C(=O)c2ccc(OC(=O)C(C)(C)C)cc2)cc1,-5.45%,-20.9%,-28%,-20.9%,-22.9%,-24.4%
O=C(O)CCC(=O)c1ccc2c3c1CCCC3CC2 (stereo not given),52.8%,51.5%,48.5%,29%,17.2%,70.7% (active)
CC(=O)Oc1cccc2c1ccc1nonc12,1.75%,0.35%,-2.2%,-49.8%,-11.4%,-3%
Cc1ccc(S(=O)(=O)O/C=C2/CCOC2=O)cc1,29.6%,43.2%,29.9%,28.8%,38.2%,60.9%
CC(C)CCCOC(=O)c1ccccc1,3.05%,-6.5%,-1.65%,-3.2%,21.6%,-1%
c1ccc(N=C(Nc2ccccc2)N2CCCCC2)cc1,-20%,-50.4%,-7.9%,9.85%,9.35%,-21.6%
Clc1cccc(-c2ncc(-c3ccccc3)o2)c1,8.7%,-3.8%,-0.6%,-29.2%,2.15%,19.1%
C=C1CC(CC(=O)C(C)CC2CC(=C)C(=O)O2)OC1=O (stereo not given),14.1%,-30.9%,14.9%,8.4%,24.5%,26.3%
COc1cc(CNc2ccc3nc4n(c(=O)c3c2)CCCCC4)cc(OC)c1OC,-9.7%,13.4%,7.3%,-19.2%,-15.9%,-21.2%
Cc1c(Cl)cc([N+](=O)[O-])cc1Cl,-13.2%,13.7%,-11.8%,17.1%,-3.45%,5.25%
FC(F)(F)c1cccc(NC(=S)N2CCOCC2)c1,0.35%,-2%,1.05%,-4.2%,0.3%,-11.7%
O=C(Nc1cccc(Cc2cccc(NC(=O)c3ccccc3)c2)c1)c1ccccc1,5.65%,-1.9%,-11.9%,-41.1%,-2.35%,-0.35%
COc1cc2nncc(SCc3ccc(Cl)cc3Cl)c2cc1OC,16.9%,2.9%,-1.65%,23.8%,1.2%,8.25%
BrCCCCCBr,12.4%,6.3%,1.5%,-48.5%,-5.45%,15.6%
O=C(Cc1cccc2c(=O)cc(-c3ccccc3)oc12)OCCN1CCOCC1,18.9%,31.4%,0.95%,7.4%,26.9%,29.4%
CCOC(=O)Cn1cnc2sc3c(c2c1=O)CCCC3,13.4%,21.1%,30.6%,28.7%,19.4%,35.9%

Structure (SMILES),growth inhibition [1],growth inhibition [2],growth inhibition [3],growth inhibition [4],growth inhibition [5],growth inhibition [6]
COc1cc(C(C)O)c[n+](Cc2ccccc2)c1 (stereo not given),-31.6%,-7.3%,-16.1%,3.6%,-18.9%,-18.9%
CCOC(=O)c1cc(-c2ccccc2)nc2nc(N)ccc12,15.2%,-3.15%,5.65%,9.05%,13.2%,15.2%
COc1ccccc1NC(=O)C1=C(C)NC(C)=C(C(=O)Nc2ccccc2OC)C1c1ccc(C(C)C)cc1,18.2%,3.35%,11.8%,29.6%,-11.8%,33.8%
Brc1ccc(-c2cc(-c3ccc4c(c3)OCO4)c(-c3cccs3)n2Cc2ccccc2)cc1,-17.9%,-7.55%,-0.5%,20.1%,-24.6%,-30.1%
Cc1cc(OC(=O)c2ccccc2)cc(C)c1OC(=O)c1ccccc1,10%,2.9%,0.1%,-6.15%,7.15%,-6.7%
OC1c2ccccc2-c2ccc(N(Cc3ccccc3)Cc3ccccc3)cc21 (stereo not given),6.95%,11.4%,3.75%,30.8%,-9%,23.8%
CSC(SC)C(OC(C)=O)C(OC(C)=O)C(OC(C)=O)C(COC(C)=O)OC(C)=O (stereo not given),-11.7%,11.4%,3.15%,-30.9%,2.3%,3.85%
O=C(O)/C=C\C(=O)Nc1ccc2c(c1)-c1ccccc1C2,-6.95%,-16.4%,-14.6%,-22.4%,-28.1%,2.15%
Cc1cc(NC(=O)COCC(=O)O)no1,-7.15%,-24.9%,5.65%,9.45%,0.6%,-9.15%
Nc1ncnc2c1nnn2C1CCC(CP(=O)(O)O)C1 (stereo not given),8.05%,4.45%,-4.65%,17.9%,7.3%,21.6%
c1ccc(Cc2cc(-c3cc(Cc4ccccc4)[nH]n3)n[nH]2)cc1,22.2%,11.2%,19.4%,19.2%,5.4%,20.9%
CN(C)CCNC(=O)c1ccc(Cl)c2cc3ccccc3nc12,83.3% (active),66.3%,58%,50.7%,15.7%,85.8% (active)
NC1(c2ccccc2)C2CC3CC(C2)CC1C3 (stereo not given),14.1%,1%,-9.1%,-48.8%,7.25%,3.7%
OC12c3ccccc3C1(N1CCOCC1)CCCCC21OCCCO1 (stereo not given),12.7%,-11.2%,-17.6%,10.1%,-23.5%,-5.15%
CC(=O)Nc1ccc2c(c1)N(O)C(=O)C2(C)C,7.9%,6.3%,11.4%,-36.1%,5.5%,-0.6%
COc1ccc2nc(NC(=O)C(=O)C(C)C(=O)c3ccc(Cl)cc3)sc2c1 (stereo not given),-10.1%,4.85%,-8.65%,-5.9%,-2.55%,-0.25%
Cc1c([N+](=O)[O-])ccn1C,-1.55%,10.9%,-5.7%,9.25%,7.2%,-3.7%
CC(C)=C1C=C(C(C)(C)C)C(=O)C(C(C)(C)C)=C1,29.9%,-5.9%,-1.8%,17.4%,9.15%,28.4%
CCN(C=O)c1ccccc1,15.7%,-7.55%,-6.95%,-0.8%,5.95%,6.55%
CCOC(=O)Cc1cc(Cl)c2ccc(Cl)cc2n1,32.1%,-2%,23.2%,11.6%,36.4%,40.4%

# From PubChem BioAssay (NCI)
